Shown are actives, neighbours in structure and some others; about 2.1% of the full set was active somewhere.
DUSP3 inh = VHR1 phosphatase inhibitors, primary screen, biochemical, absorbance, uHTS; inhibition, % at 13.3 µM; recombinant VHR phosphatase, pNPP absorbance; Dual specificity protein phosphatase 3 (Homo sapiens), P51452; 290,000 compounds, 0.52% hits; AID 1654, 2009; in the data active = inhibition above about 50%
PfHsp40 rescue = rescue of yeast from PfHsp40 toxicity, primary screen, S. cerevisiae, ATP luminescence | AID 504582, 2011 | 340,000 compounds, 0.68% hits | growth rescue, % at 12.5 µM | S. cerevisiae expressing PfHsp40, growth rescue; in the data active = growth rescue above about 28%, passing the limit was not always enough;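 also: yeast W303a lacking pdr1 and pdr3 grown in galactose medium; growth measured after three days at 30 °C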
MazF activator = activators of E. coli MazEF toxin-antitoxin RNase, primary screen, biochemical, fluorescence, uHTS; Endoribonuclease toxin MazF (Escherichia coli (strain K12)), P0AE70; FAM/BHQ RNA-DNA oligo cleavage fluorescence, 5 h; activation, % at 20 µM; 350,000 compounds, 0.32% hits; in the data active = activation above about 50%
PrPC TRFRET = inhibitors of human cell surface prion protein PrPC, primary screen, cell-based, TR-FRET | Major prion protein (Homo sapiens), P04156 | TR-FRET read-out | inhibition, % at 13.8 µM | 370,000 compounds, 0.43% hits; in the data active = inhibition above about 24%; also: 0% = median of the test wells and 100% = reference compound wells
BJeLR viability = MLPCN primary cell-based screen for lethality selective to Ras in HRASV12 cells; inhibition, % (concentration not given with the values); BJeLR (HRASV12) viability, CellTiter-Glo ATP luminescence, 48 h; 300,000 compounds, 0.17% hits; in the data active = inhibition above about 50%
PrP UTR inh = inhibition of PrP 5' UTR reporter expression; cell-based PrP 5' UTR mRNA reporter, plate reader; inhibition, % (test concentration not listed); 340,000 compounds, 0.35% hits; in the data active = inhibition above about 52%; also: 0 = median of the neutral control wells
PrPC TRFRET cf = confirmation of inhibitors of cell surface human prion protein, confirmation, cell-based, TR-FRET. shares compounds with PrPC TRFRET. cell surface PrPC level. inhibition, % at 13.8 µM. 1,500 compounds, 65% hits; in the data active = inhibition above about 25%
LD9 cytotox = cytotoxicity in LD9 cells, cytotoxicity control for cell surface PrPc inhibitor project, cell-based, luminescence, high throughput; 1,500 compounds, 29% hits; shares compounds with PrPC TRFRET; luminescence viability; inhibition, % at 13.8 µM; in the data active = inhibition above about 9.5%
Numbers without * were called inactive.

What do the screens show for `CC1(Oc2ccc(CC#N)cc2)CCN(Cc2ccc(-n3ccnc3)cc2)C1` (configuration not stated)?
PrPC TRFRET: -2

How did CC(=O)N1C[C@H]2CON(C)[C@H]2C[C@H]1c1cccc(-c2cc(Cl)cc(Cl)c2)c1 do in these assays?
MazF activator: 4; PrPC TRFRET: -5

What do the screens show for `Cc1cc2cc(CNC(=O)c3cccc([N+](=O)[O-])c3)ccc2n1C`?
DUSP3 inh: -11; PfHsp40 rescue: -1; MazF activator: 10; PrPC TRFRET: 37*; BJeLR viability: 8; PrP UTR inh: -24; PrPC TRFRET cf: -5; LD9 cytotox: -5

How did Cn1c2ccccc2c(=O)c2ccc(C#Cc3ccc(N)cc3)cc21 do in these assays?
DUSP3 inh: 1; PfHsp40 rescue: 1; MazF activator: -35; PrPC TRFRET: 29*; BJeLR viability: -9; PrP UTR inh: -18; PrPC TRFRET cf: 53*; LD9 cytotox: 19*

How did CSc1ccccc1NC(=O)c1noc(C)c1[N+](=O)[O-] do in these assays?
DUSP3 inh: -4; PfHsp40 rescue: 1; MazF activator: 1; PrPC TRFRET: -6; BJeLR viability: -2; PrP UTR inh: -11

Results for COc1ccccc1CNC(=O)CCC1N=C2c3ccccc3N=C(SCC(=O)NCC3CCCO3)N2C1=O (configuration not stated) ?
DUSP3 inh: 6; PfHsp40 rescue: -2; MazF activator: 2; PrPC TRFRET: 0; BJeLR viability: -4; PrP UTR inh: -8

Results for CCCS(=O)(=O)NC(=O)C1(C)CCN(C(=O)c2cc(C(C)(C)C)nn2C)C1 (configuration not stated) ?
PrPC TRFRET: 0

Results for CC(C)(C)c1ccc(CNc2nc(-c3ccccn3)nnc2-c2ccccc2)cc1 ?
PrPC TRFRET: 24*; PrPC TRFRET cf: 38*; LD9 cytotox: 33*

What do the screens show for `O=C(O)c1cc(-c2cccnc2)nc2ccc(Br)cc12`?
DUSP3 inh: 18; PfHsp40 rescue: 1; MazF activator: -7; PrPC TRFRET: 45*; PrP UTR inh: -6; PrPC TRFRET cf: 61*; LD9 cytotox: -6

What do the screens show for `COc1ccccc1N(CC(=O)NC1CC2CCC1C2)S(=O)(=O)c1ccc(C)cc1` (configuration not stated)?
DUSP3 inh: 10; PfHsp40 rescue: -1; MazF activator: 3; PrPC TRFRET: 55*; BJeLR viability: -1; PrP UTR inh: -6; PrPC TRFRET cf: 10; LD9 cytotox: -5

What do the screens show for `N=c1oc2cc(O)ccc2cc1C(=O)Nc1ccc(Cl)cc1`?
DUSP3 inh: -36; PfHsp40 rescue: 0; MazF activator: -29; PrPC TRFRET: 0; BJeLR viability: 6; PrP UTR inh: -44

What do the screens show for `O=C(Nc1ccc2c(c1)OCO2)c1ccc(Br)c(S(=O)(=O)N2CCCC2)c1`?
DUSP3 inh: 16; PfHsp40 rescue: 1; MazF activator: 10; PrPC TRFRET: 25*; BJeLR viability: -3; PrP UTR inh: -23; PrPC TRFRET cf: 21; LD9 cytotox: 7

How did CCc1cc(C(=O)N2CCCC(CCC(=O)N3CCN(c4ccccn4)CC3)C2)no1 (configuration not stated) do in these assays?
DUSP3 inh: 11; PfHsp40 rescue: 1; MazF activator: 7; PrPC TRFRET: 5; BJeLR viability: -11; PrP UTR inh: -27

Results for COC(=O)Cc1c(C)c2ccc(OCC(=O)N3CCCC(C)C3)c(C)c2oc1=O (configuration not stated) ?
DUSP3 inh: -4; PfHsp40 rescue: 1; MazF activator: -6; PrPC TRFRET: 26*; BJeLR viability: -17; PrP UTR inh: -8; PrPC TRFRET cf: 38*; LD9 cytotox: 9

How did COc1ccc(C(=O)NCCSc2ccc(C)cc2)cc1 do in these assays?
DUSP3 inh: -2; PfHsp40 rescue: 2; MazF activator: -1; PrPC TRFRET: 57*; BJeLR viability: -2; PrP UTR inh: -15; PrPC TRFRET cf: -4; LD9 cytotox: -6

Results for Cc1cccc(-n2c(-c3ccco3)n[nH]c2=S)c1 ?
DUSP3 inh: 5; PfHsp40 rescue: -2; MazF activator: -4; PrPC TRFRET: 31*; BJeLR viability: -6; PrP UTR inh: -9; PrPC TRFRET cf: 33*; LD9 cytotox: -3

How did CCc1noc(C)c1C(=O)Nc1cc(S(=O)(=O)N2CCOCC2)ccc1OCC(F)(F)F do in these assays?
PfHsp40 rescue: -1; MazF activator: -4; PrPC TRFRET: -4; BJeLR viability: -1; PrP UTR inh: -21

What do the screens show for `CCOC(=O)[C@]12CCCC=C1N(CCC1=CCCCC1)C(=O)[C@H](CC(=O)NCCCN1CCCC1=O)C2`?
PrPC TRFRET: -6

How did Cn1c(N2CCC(C(N)=O)CC2)nc2c1c(=O)n(Cc1cccc(Br)c1)c(=O)n2C do in these assays?
DUSP3 inh: 29; PfHsp40 rescue: -1; MazF activator: 2; PrPC TRFRET: 42*; BJeLR viability: 0; PrP UTR inh: -8; PrPC TRFRET cf: 59*; LD9 cytotox: -5

Results for COc1ccc(OC)c(C2NC(=O)N(C)C(C)=C2C(=O)OCc2ccccc2)c1 (configuration not stated) ?
DUSP3 inh: 15; PfHsp40 rescue: -1; MazF activator: -2; PrPC TRFRET: 68*; BJeLR viability: -6; PrP UTR inh: 13; PrPC TRFRET cf: 79*; LD9 cytotox: -4

Results for COc1ccc2[nH]c(C(=O)Nc3ccc(C)c(F)c3)cc2c1 ?
DUSP3 inh: -1; PfHsp40 rescue: 1; MazF activator: 1; PrPC TRFRET: 39*; BJeLR viability: -6; PrP UTR inh: -38; PrPC TRFRET cf: 99*; LD9 cytotox: 5

How did CCc1ccccc1N(C)S(=O)(=O)c1ccc2[nH]cc(C(=O)N3CCc4ccccc43)c(=O)c2c1 do in these assays?
DUSP3 inh: 0; PfHsp40 rescue: 0; MazF activator: -26; PrPC TRFRET: 100*; BJeLR viability: 0; PrP UTR inh: 11; PrPC TRFRET cf: 4; LD9 cytotox: -5

What do the screens show for `CCCCCCCCCCOC(=O)Cn1c(COc2ccc(Cl)cc2)[n+](C)c2ccccc21`?
DUSP3 inh: 6; PfHsp40 rescue: 7; MazF activator: -36; PrPC TRFRET: -2; BJeLR viability: -7; PrP UTR inh: -25
